One assay relates to C33A. The assay is described as follows: Primary qHTS to identify gynecologic anti-cancer compounds using libraries of approved drugs and bioactive compounds (AID 1345084). Further: nearly all actives have a fitted effect of over 55% in size. Further: potency means the concentration at half of the fitted maximal effect. As to conditions: Gynecologic cancer cell panel viability, ATPlite luminescence, 48 h; series mostly up to 57.5 µM. The method, boiled down: (§1)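 Cytotoxicity screen measuring ATP content by luciferase luminescence. Each compound is applied at five concentrations for 48 h at 37 C with 5% CO2.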

The next assay deals with CASKI. The description is as above. The settings on record: Gynecologic cancer cell panel viability, ATPlite luminescence, 48 h; series mostly up to 57.5 µM. The procedure, abridged:
as §1
(In ATP-based viability assays light output follows the ATP content of the culture.)

The test system of another assay is Es-2. The description is as above. As to conditions: Gynecologic cancer cell panel viability, ATPlite luminescence, 48 h; series mostly up to 57.5 µM. The method, boiled down:
as §1

A further assay concerns HeLa. The assay is described as above. The settings on record: Gynecologic cancer cell panel viability, ATPlite luminescence, 48 h; series mostly up to 57.5 µM. The procedure, abridged: as §1
Another assay relates to Hek293T. The description is as above. The settings on record: Gynecologic cancer cell panel viability, ATPlite luminescence, 48 h, control line for the selectivity index; series mostly up to 57.5 µM. The procedure, abridged:
as §1

The next assay deals with JEG-3. The assay is described as above. The settings on record: Gynecologic cancer cell panel viability, ATPlite luminescence, 48 h; series mostly up to 57.5 µM. The procedure, abridged: as §1
The test system of a further assay is Tov-21-G. Described as above. As to conditions: Gynecologic cancer cell panel viability, ATPlite luminescence, 48 h; series mostly up to 57.5 µM. The method, boiled down: as §1
In a further assay the test system is Tov112D. The assay is described as above. As to conditions: Gynecologic cancer cell panel viability, ATPlite luminescence, 48 h; series mostly up to 57.5 µM. The method, boiled down:
as §1

The test system of the next assay is SKOV3. The description is as above. The settings on record: Gynecologic cancer cell panel viability, ATPlite luminescence, 48 h; series mostly up to 57.5 µM. The method, boiled down:
as §1

Assay [1] in a line: qHTS assay to identify inhibitors of the type 1 interferon - major histocompatibility complex class I in skeletal muscle: Counter screen cell viability and HiBit confirmation (AID 1347412). Further: potency means the concentration at half of the fitted maximal effect. On activity change, negative = inhibition: on the % scale 0 is the no-effect control and ±100 the full control effect. On all read-outs here: nearly all actives have a fitted effect of over 60% in size. As to conditions: iHSKM muscle cells + IFN-b, HiBiT or CellTiter-Glo, 24 h; for activity change, negative = inhibition: at 45.9 µM (top of the series). The procedure, abridged: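 Luminescence read-out: Nano-Glo HiBiT lytic signal from C-terminally HiBiT-tagged HLA-B in CRISPR-edited human myoblasts, plus CellTiter Glo ATP as viability counter screen. IFN-beta 4.0 ng/ml; 24 hrs treatment at 37 C, 5% CO2.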
For orientation: Quantitative high-throughput screening tests each substance at several concentrations.

A further assay concerns OV90. The assay is described as follows: Primary qHTS to identify gynecologic anti-cancer compounds using libraries of approved drugs and bioactive compounds (AID 1345084). Further: nearly all actives have a fitted effect of over 55% in size. Further: potency means the concentration at half of the fitted maximal effect. The settings on record: Gynecologic cancer cell panel viability, ATPlite luminescence, 48 h; series mostly up to 57.5 µM. The procedure, abridged: as §1
For another assay, the system named is PA-1. Described as above. The settings on record: Gynecologic cancer cell panel viability, ATPlite luminescence, 48 h; series mostly up to 57.5 µM. The method, boiled down:
as §1

Assay [2] is described as follows: Drug repurposing screens with cells derived from glioblastoma tumor samples (AID 1345199). Further: on the % scale 0 is the no-effect control and ±100 the full control effect; nearly all actives have a fitted effect of over 40% in size. As to conditions: GBM patient neurospheres viability, ATP luminescence, 48 h. The procedure, abridged: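 Four patient lines of CD133+ GBM neurospheres were screened at several concentrations; hits were retested in those lines plus three slower-growing GBM lines, using 48-hour treatment and ATP-based viability.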

Assay [3] concerns the target Nuclear receptor subfamily 1 group I member 2 (Rattus norvegicus) (UniProt Q9R1A7). The assay is described as follows: qHTS assay for small molecule activators of the rat pregnane X receptor (rPXR) signaling pathway (AID 651751; call rule not given here; further: 0% is about no effect). The settings on record: rPXR reporter cells, luciferase (One-Glo), 24 h.
The nature of assay [4]: qHTS assay for small molecule activators of the human pregnane X receptor (PXR) signaling pathway (AID 720659; call rule not given here; further: 0% is about no effect).
[5] abbreviates: at 46.1 µM (top of the series), tumour line C.
[6] abbreviates: at 45.9 µM (top of the series), tumour line B.
The mark [7] stands for this setting: at 45.9 µM (top of the series), tumour line D.
Setting [8] is: at 46 µM (top of the series), tumour line A.

Where “and” joins values, the source holds several entries; their conditions need not be identical. Identical values can stand only once. Values without a mark were called inactive. Results filed as inconclusive are left out. Calls of active or inactive are those of the source. Unless noted, the call rests on the fitted dose curve; in most records, active means well fitted curve in the direction sought with a large enough effect; inconclusive means small, poorly fitted or top-dose-only effect, or another doubt; inactive means no such curve, though single readings can be large; an effect the other way counts as inactive or inconclusive.

Sequence of Nuclear receptor subfamily 1 group I member 2 (Rattus norvegicus) (Q9R1A7 whole entry, looked up): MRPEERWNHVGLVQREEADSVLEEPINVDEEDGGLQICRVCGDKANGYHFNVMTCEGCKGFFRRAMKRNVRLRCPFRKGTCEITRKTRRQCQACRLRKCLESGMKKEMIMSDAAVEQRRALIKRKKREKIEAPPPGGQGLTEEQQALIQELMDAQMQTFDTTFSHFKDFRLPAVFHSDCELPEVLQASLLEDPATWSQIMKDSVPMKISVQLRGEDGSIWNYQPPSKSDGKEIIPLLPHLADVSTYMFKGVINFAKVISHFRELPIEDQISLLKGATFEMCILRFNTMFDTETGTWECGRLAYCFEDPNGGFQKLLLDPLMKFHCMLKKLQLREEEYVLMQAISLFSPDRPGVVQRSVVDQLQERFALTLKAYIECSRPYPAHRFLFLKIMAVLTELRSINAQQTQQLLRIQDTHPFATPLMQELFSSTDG

Turning to `CC/C(=C(\c1ccccc1)c1ccc(OCCN(C)C)cc1)c1ccccc1`, the Potency entry in the assay on C33A, in the assay on CASKI, in the assay with Es-2, in the assay with HeLa, with Hek293T and with JEG-3 was “inactive” throughout. The Potency entry with Tov-21-G and in the assay on Tov112D was “inactive” in each case.
With `CNC1CCC(N(Cc2cccc(-c3ccncc3)c2)C(=O)c2sc3c(F)ccc(F)c3c2Cl)CC1` (stereo not drawn), the Potency result with C33A, with CASKI, with HeLa, with JEG-3, in the assay on SKOV3 and with Tov112D was “inactive” in each case. In addition, the activity change, negative = inhibition in [1] (HiBiT) is -27.3%.
`CCOc1ccc(Nc2nc(-c3c(C)nc4ccccn34)cs2)cc1`: the Potency was 355 nM (active) in the assay with C33A; 316 nM (active) in the assay with Es-2; 178 nM (active) in the assay on HeLa; 1.41 µM (active) in the assay on OV90; 0.316 µM (active) with Tov-21-G; 158 nM (active) in the assay on Tov112D.
As for `O=C(NCc1ccccc1)c1csc(Nc2ccncn2)n1`, the Potency result with C33A, with CASKI, in the assay on Es-2, with HeLa, in the assay on Hek293T and in the assay on JEG-3 was “inactive” in each case. Moreover, the Potency result in the assay on OV90, in the assay on PA-1 and with Tov112D was “inactive” throughout. In addition, the Potency in assay [1] (HiBiT) is 9.91 µM (active). Also, in [1] (Viability), the activity change, negative = inhibition was -20.4%.
Take `CN1CCN(CCOc2cc(OC3CCOCC3)c3c(Nc4c(Cl)ccc5c4OCO5)ncnc3c2)CC1`: the Potency result with Es-2, in the assay with HeLa, in the assay on Hek293T, in the assay with JEG-3 and in the assay with Tov112D was “inactive” throughout. In addition, the Potency in the assay with SKOV3 is 3.55 µM (active); in the assay with Tov-21-G, 2.24 µM (active).
On to `CC(C)(C)NC(=O)Nc1cccc(Nc2ncc(F)c(NC(C)(C)CO)n2)c1`, for which the Potency result in the assay on C33A, in the assay on CASKI, in the assay on Es-2, with Hek293T, with JEG-3 and in the assay on OV90 was “inactive” throughout. For the same molecule, the Potency result in the assay on PA-1, in the assay with SKOV3, in the assay on Tov-21-G and in the assay with Tov112D was “inactive” throughout.
As for `CN(C)C1CCN(C(=O)c2ccc(NC(=O)Nc3nc(N4CCOCC4)nc(N4CCOCC4)n3)cc2)CC1`, the Potency is 178 nM (active) in the assay with C33A; 141 nM (active) in the assay with CASKI; 794 nM (active) in the assay on Es-2; 794 nM (active) in the assay on HeLa; 0.891 µM (active) with Hek293T; 0.141 µM (active) in the assay on OV90. In addition, the Potency with SKOV3 was 0.1 µM (active).
Take `O=C(O)c1c(Cl)c(Cl)c(Cl)c(Cl)c1-c1c2cc(I)c(=O)c(I)c-2oc2c(I)c(O)c(I)cc12`: in assay [2] (setting [5]), the activity, negative = cell killing is -28.5%.
In the case of `C[C@H](NC(=O)C(=O)Nc1ccccc1C(C)(C)C)C(=O)N[C@@H](CC(=O)O)C(=O)COc1c(F)c(F)cc(F)c1F`, the activity change, negative = inhibition in [1] (HiBiT) is -0.932%; in assay [1] (Viability) it was 0.0107%.
In the case of `O=C1c2ccccc2-[n+]2ccc3c([nH]c4ccccc43)c21`, the Potency in assay [1] (HiBiT) is 1.57 µM (active); in assay [1] (Viability) it was 2.22 µM (active).
Regarding `CC1(C)O[C@H]2C[C@@H]3[C@H]4CCC5=CC(=O)C=C[C@]5(C)[C@@]4(F)[C@@H](O)C[C@]3(C)[C@]2(C(=O)CO)O1`, the activity, negative = cell killing in assay [2] (setting [6]) is -4.78%; in assay [2] (setting [7]), 5.68%; in assay [2] (setting [8]) it was -11.2%; in assay [2] (setting [5]) it was 3.17%.
For the molecule `NC[C@@H]1O[C@@H](O[C@H]2[C@@H](O)[C@H](O[C@@H]3[C@@H](O)[C@@H](N)C[C@H](N)[C@H]3O[C@H]3O[C@H](CN)[C@@H](O)[C@@H](O)[C@H]3N)O[C@H]2CO)[C@H](N)[C@@H](O)[C@@H]1O`, the activity, negative = cell killing in [2] (setting [6]) was 5.16%; in assay [2] (setting [7]) it was 4.28%; in [2] (setting [8]), -29.1%; in assay [2] (setting [5]), 9.32%.
For `O=c1cc(-c2ccc(O)cc2)oc2cc(O)cc(O)c12`, the max response in assay [3] is -6.83% and -1.04%.
In the case of `NS(=O)(=O)c1cccc2c1C(=O)c1cccc(O)c1C2=O`, the Potency in [1] (HiBiT) was 0.557 µM (active); in assay [1] (Viability), 0.496 µM (active).
As for `O=C(O)c1cc(O)c2c(c1)C(=O)c1cccc(O)c1C2=O`, the max response in [3] was -2.8%. Besides, in assay [4], the molecule was classed as inactive.
Consider `COc1ccc(-c2nc(N3CCOCC3)c3sc(CN(C)c4ncc(C(=O)NO)cn4)cc3n2)cn1`, for which the Potency in [1] (HiBiT) was 0.0279 µM (active).
As to `Cc1cnc(C(=O)O)c[n+]1[O-]`, the activity, negative = cell killing was -12.7% and -17.2% and -5.56% in assay [2] (setting [6]); -2.04% and 1.27% and -4.74% in assay [2] (setting [7]); -14.3% and -47.1% in [2] (setting [8]); -29.9% and -17.2% and -16.5% in [2] (setting [5]).
With `Cc1nnc(C(C)C)n1C1C[C@H]2CC[C@@H](C1)N2CC[C@H](NC(=O)C1CCC(F)(F)CC1)c1ccccc1` (stereo partly drawn), the activity, negative = cell killing in assay [2] (setting [6]) is -4.81%; in assay [2] (setting [7]), -11.6%; in assay [2] (setting [5]), 5.31%.
`CO[C@H]1C(=O)[C@]2(C)[C@@H](OC)C[C@H]3OC[C@@]3(OC(C)=O)[C@H]2[C@H](OC(=O)c2ccccc2)[C@]2(O)C[C@H](OC(=O)[C@H](O)[C@@H](NC(=O)OC(C)(C)C)c3ccccc3)C(C)=C1C2(C)C`: the activity change, negative = inhibition in [1] (Viability) was -18.6%.
On to `O=C(Nc1cccc(Br)c1)c1cccc(S(=O)(=O)N2CCCCCC2)c1`, for which the Potency result in the assay on HeLa, in the assay on JEG-3, in the assay with Tov-21-G and in the assay with Tov112D was “inactive” throughout.
On to `COc1cc(N2CCC(N3CCN(C)CC3)CC2)ccc1Nc1ncnc(Nc2ccccc2S(=O)(=O)C(C)C)n1`, for which the Potency in the assay with HeLa is 10000 nM (active); in the assay on OV90, 8.91 µM (active); with PA-1, 7.94 µM (active); in the assay with Tov-21-G, 12.6 µM (active). The Potency entry with JEG-3 was “inactive”.
Consider `CCOC(=O)O[C@]1(C(=O)OCCl)CC[C@@H]2[C@H]3CCC4=CC(=O)C=C[C@]4(C)[C@@H]3[C@@H](O)C[C@@]21C`, for which the activity, negative = cell killing was -4.15% in assay [2] (setting [6]), 8.73% in assay [2] (setting [7]), -8.19% in [2] (setting [8]) and 1.62% in [2] (setting [5]).
As for `O=c1c(-c2ccc(O)cc2)coc2cc(O)ccc12`, the max response in [3] was 6.21% and 11.9%.
`Oc1ccc(C2CCN(c3ccnc4ccccc34)CC2)cc1O`: the activity change, negative = inhibition in [1] (Viability) was -0.0528%.
For the molecule `O=c1cc(CN2CCOCC2)occ1OCCCCCSc1ccnc2cc(C(F)(F)F)ccc12`, the Potency in the assay with Hek293T was 31.6 µM (active). The Potency entry in the assay with Tov-21-G and with Tov112D was “inactive” throughout.
On to `CC1(C)CCC2=C(O1)c1ccccc1C(=O)C2=O`, for which the Potency was 22.2 µM (active) in assay [1] (HiBiT) and 24.9 µM (active) in [1] (Viability).
Consider `c1ccc2c(-c3cnn4cc(-c5ccc(N6CCNCC6)cc5)cnc34)ccnc2c1`, for which, in [1] (HiBiT), the Potency was 7.87 µM (active).
As to `NS(=O)(=O)c1ccc(NC2=CC(=O)c3ccccc3C2=O)cc1`, the Potency in assay [1] (HiBiT) is 3.52 µM (active); in assay [1] (Viability), 4.97 µM (active).
Regarding `CC(C)(C)C(=O)Oc1ccc2c(c1)nc(NC(=O)c1cccc([N+](=O)[O-])c1)n2CCCO`, the activity change, negative = inhibition in [1] (Viability) is -3.08%.
As for `O=c1cc(-c2ccccc2)oc2cc(O)cc(O)c12`, in [3], the max response is -2.91%.

The values are drawn from PubChem BioAssay (NCATS).
